Assay [1] concerns Vero E6 infected with SARS-CoV-2. Briefly: morphology score (similarity to uninfected cells); higher = more like uninfected cells. Particulars: 24 h.
Assay [2] has the same test system. Briefly: SARS-CoV-2 infection rate relative to infected DMSO; higher = more infection, active = 60 or less. To be noted: 24 h.

`O=C(O)CNC(=O)c1ccccc1` [hippuric-acid] (10 µM) showed a morphology score in assay [1] of -0.0766. The SARS-CoV-2 infection rate in assay [2] is 109% (inactive).
The corresponding values for `CN(C)CCCCSC(=N)N` (10 µM) are 0.0735 and 100% (inactive).
`CCCC(=O)Nc1ccc(OCC(O)CNC(C)C)c(C(C)=O)c1` (stereo not drawn) [acebutolol] (10 µM): the morphology score in assay [1] is -0.0282. For the same compound, the SARS-CoV-2 infection rate in assay [2] is 113% (inactive).
`CC(C)(COP(=O)(O)OP(=O)(O)OC[C@H]1O[C@@H](n2cnc3c(N)ncnc32)[C@H](O)[C@@H]1OP(=O)(O)O)[C@@H](O)C(=O)NCCC(=O)NCCS` [coenzyme-A] (10 µM) returned a morphology score in assay [1] of 0.0234. Moreover, the SARS-CoV-2 infection rate in assay [2] was 102% (inactive).
The corresponding values for `O=C(OCCN1CCCCC1)c1c[nH]c2ccccc12` (10 µM) are 0.0285 and 102% (inactive).
`CCC(COC(=O)c1cc(OC)c(OC)c(OC)c1)(c1ccccc1)N(C)C` (stereo not drawn) [trimebutine] (10 µM) displayed a morphology score in assay [1] of 0.103. Also, in assay [2], the SARS-CoV-2 infection rate is 91% (inactive).
In the case of `O=C(O)c1ccccc1NCCc1ccccc1` [tromaril] (10 µM), in assay [1], the morphology score is -0.0774. Moreover, the SARS-CoV-2 infection rate in assay [2] was 105% (inactive).
For `CC(=O)[C@H]1CC[C@H]2[C@@H]3C[C@H](C)C4=CC(=O)CC[C@]4(C)[C@H]3[C@@H](O)C[C@]12C` [medrysone] (10 µM), in that order: 0.0629 and 106% (inactive).
For `C=C1c2cccc(O)c2C(=O)C2=C(O)[C@]3(O)C(=O)C(C(N)=O)=C(O)[C@@H](N(C)C)[C@@H]3[C@@H](O)[C@H]12` [methacycline] (0.833333 µM), in that order: 0.0945 and 103% (inactive).

Source of the values: the supplement of paper PMC13380429.
